Results published in ChEMBL document CHEMBL2218924, “A broad activity screen in support of a chemogenomic map for kinase signalling research and drug discovery” (Biochem J, 2013).

Assays:
[1] = target: T1, cGMP-dependent protein kinase 1 (Homo sapiens) (UniProt Q13976); conditions: at 1 µM
T1 sequence (whole entry): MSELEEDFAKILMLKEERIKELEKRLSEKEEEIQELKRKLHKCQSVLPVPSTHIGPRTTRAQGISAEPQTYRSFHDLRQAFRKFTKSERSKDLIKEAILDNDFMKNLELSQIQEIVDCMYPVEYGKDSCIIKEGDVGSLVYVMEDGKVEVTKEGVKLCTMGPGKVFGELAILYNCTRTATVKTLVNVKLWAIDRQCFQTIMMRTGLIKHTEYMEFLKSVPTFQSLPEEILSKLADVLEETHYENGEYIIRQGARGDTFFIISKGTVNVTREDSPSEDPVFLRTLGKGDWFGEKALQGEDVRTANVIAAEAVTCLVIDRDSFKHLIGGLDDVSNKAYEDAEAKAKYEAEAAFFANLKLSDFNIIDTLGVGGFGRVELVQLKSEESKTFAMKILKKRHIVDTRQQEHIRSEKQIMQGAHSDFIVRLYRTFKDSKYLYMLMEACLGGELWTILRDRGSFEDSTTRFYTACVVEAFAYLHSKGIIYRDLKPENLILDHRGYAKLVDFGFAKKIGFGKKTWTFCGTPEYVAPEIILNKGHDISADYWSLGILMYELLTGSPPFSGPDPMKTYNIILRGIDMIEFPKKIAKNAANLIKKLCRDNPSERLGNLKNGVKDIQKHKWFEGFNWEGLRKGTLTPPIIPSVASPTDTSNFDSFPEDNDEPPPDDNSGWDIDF

[2] = target: T1, cGMP-dependent protein kinase 1 (Homo sapiens); conditions: at 10 µM
[3] = target: T1, cGMP-dependent protein kinase 1 (Homo sapiens); conditions: at 1 µM; remark: listed apart in the source
[4] = target: T1, cGMP-dependent protein kinase 1 (Homo sapiens); conditions: at 10 µM; remark: listed apart in the source
[5] = target: T2, MAP kinase-activated protein kinase 5 (Homo sapiens) (UniProt Q8IW41); conditions: at 10 µM
T2 sequence (whole entry): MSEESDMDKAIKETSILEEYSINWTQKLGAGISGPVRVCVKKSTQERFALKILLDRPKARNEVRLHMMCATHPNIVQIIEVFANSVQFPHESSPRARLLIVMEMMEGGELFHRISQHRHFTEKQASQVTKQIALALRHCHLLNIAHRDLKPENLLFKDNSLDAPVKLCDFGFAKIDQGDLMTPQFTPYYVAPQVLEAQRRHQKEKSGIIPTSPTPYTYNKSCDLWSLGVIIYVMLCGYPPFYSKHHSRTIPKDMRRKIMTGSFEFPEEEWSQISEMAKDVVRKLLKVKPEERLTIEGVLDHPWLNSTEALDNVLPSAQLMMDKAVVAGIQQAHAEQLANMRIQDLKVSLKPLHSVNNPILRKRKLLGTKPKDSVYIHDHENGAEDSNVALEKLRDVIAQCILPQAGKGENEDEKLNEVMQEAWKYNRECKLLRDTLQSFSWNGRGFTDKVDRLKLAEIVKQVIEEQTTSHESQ

[6] = target: Serine/threonine-protein kinase N2 (Homo sapiens) (UniProt Q16513); conditions: at 1 µM
Chain of Serine/threonine-protein kinase N2 (Homo sapiens) (Q16513 whole entry, looked up): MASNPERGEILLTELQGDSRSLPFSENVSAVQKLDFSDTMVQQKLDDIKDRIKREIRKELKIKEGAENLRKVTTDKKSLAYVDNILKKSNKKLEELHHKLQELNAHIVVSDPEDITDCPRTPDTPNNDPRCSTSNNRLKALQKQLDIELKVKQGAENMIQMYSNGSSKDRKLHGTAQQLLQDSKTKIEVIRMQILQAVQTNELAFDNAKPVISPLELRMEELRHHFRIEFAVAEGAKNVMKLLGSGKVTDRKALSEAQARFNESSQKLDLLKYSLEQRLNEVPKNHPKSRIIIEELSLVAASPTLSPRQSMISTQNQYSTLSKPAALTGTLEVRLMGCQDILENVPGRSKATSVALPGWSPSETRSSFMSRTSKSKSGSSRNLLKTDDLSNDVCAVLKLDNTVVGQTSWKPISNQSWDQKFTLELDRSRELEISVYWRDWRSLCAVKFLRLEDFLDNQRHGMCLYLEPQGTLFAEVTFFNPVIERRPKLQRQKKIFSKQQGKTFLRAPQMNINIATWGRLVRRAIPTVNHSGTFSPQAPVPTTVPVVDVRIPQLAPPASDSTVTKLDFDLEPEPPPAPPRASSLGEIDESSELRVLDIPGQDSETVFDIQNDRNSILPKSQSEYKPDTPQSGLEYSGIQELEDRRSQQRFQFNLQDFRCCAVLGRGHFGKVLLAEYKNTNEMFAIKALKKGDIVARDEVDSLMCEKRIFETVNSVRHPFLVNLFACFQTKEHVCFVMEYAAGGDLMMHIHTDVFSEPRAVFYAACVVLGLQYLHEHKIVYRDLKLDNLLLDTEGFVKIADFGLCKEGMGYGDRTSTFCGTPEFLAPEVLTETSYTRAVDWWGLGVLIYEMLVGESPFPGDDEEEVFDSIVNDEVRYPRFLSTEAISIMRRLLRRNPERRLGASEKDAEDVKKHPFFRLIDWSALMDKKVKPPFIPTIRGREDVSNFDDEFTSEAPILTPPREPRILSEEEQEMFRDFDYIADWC

[7] = target: Serine/threonine-protein kinase N2 (Homo sapiens) (UniProt Q16513); conditions: at 10 µM
[8] = target: Tyrosine-protein kinase FRK (Homo sapiens) (UniProt P42685); conditions: at 1 µM
Chain of Tyrosine-protein kinase FRK (Homo sapiens) (P42685 whole entry): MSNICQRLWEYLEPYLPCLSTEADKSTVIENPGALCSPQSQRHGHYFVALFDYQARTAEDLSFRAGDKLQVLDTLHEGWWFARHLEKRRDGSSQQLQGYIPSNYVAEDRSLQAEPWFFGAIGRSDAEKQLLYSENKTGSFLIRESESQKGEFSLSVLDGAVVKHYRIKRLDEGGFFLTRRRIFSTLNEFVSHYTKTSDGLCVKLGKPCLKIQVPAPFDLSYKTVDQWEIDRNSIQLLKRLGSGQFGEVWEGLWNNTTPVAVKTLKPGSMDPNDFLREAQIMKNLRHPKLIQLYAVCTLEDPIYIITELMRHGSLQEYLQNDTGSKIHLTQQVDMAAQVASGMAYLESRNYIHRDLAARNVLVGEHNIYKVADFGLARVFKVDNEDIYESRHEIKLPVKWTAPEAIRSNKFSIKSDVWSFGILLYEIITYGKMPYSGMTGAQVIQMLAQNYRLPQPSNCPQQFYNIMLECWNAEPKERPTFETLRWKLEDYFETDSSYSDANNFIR

[9] = target: Tyrosine-protein kinase FRK (Homo sapiens) (UniProt P42685); conditions: at 10 µM
[10] = target: T2, MAP kinase-activated protein kinase 5 (Homo sapiens); conditions: at 1 µM

SMILES	residual activity [1] [%]	residual activity [2] [%]	residual activity [3] [%]	residual activity [4] [%]	residual activity [5] [%]	residual activity [6] [%]	residual activity [7] [%]	residual activity [8] [%]	residual activity [9] [%]	residual activity [10] [%]
O=C1Nc2ccccc2/C1=C1/Nc2ccccc2/C1=N\OCCC(O)CO (centres undefined)	56	19	44	9	27	76	53	11	1	–
Cc1cc(Nc2nc(-c3ccccc3)nc3ccccc23)n[nH]1	82	39	82	27	–	–	58	46	8	–
N#CCCc1ccc2c(c1)-c1[nH]c3ccc([N+](=O)[O-])cc3c1CC(=O)N2	–	–	–	–	43	57	28	54	22	68
O=C1Nc2ccc(Br)cc2/C1=C\c1cc2c([nH]1)CCCC2	100	99	105	97	99	–	112	102	103	82
Cc1nc(-c2ccccc2)c(-c2ccncc2)o1	93	80	115	90	115	99	76	1	2	110
Ic1cccc(CSc2nnc(-c3ccncc3)o2)c1	105	96	88	49	117	83	70	77	78	105
O=C(Nc1cccc(Nc2nccc(Nc3cccc(C(F)(F)F)c3)n2)c1)C1CC1	100	101	90	66	65	106	96	53	11	128
COc1cc2ncc(-c3ccccc3)nc2cc1OC	–	–	–	–	85	–	–	90	90	125
COc1ccc(S(=O)(=O)N(CCO)c2ccccc2CN(C)C/C=C/c2ccc(Cl)cc2)cc1	101	99	103	86	53	95	69	100	125	98
O=C1Nc2cc(Br)ccc2/C1=C1/Nc2ccccc2/C1=N\O	90	109	78	61	90	75	92	2	0	76
Nc1cccc(-c2cc3c(Oc4cccc(O)c4)ncnc3[nH]2)c1	–	–	–	91	71	98	67	1	0	100
N#CC(C#N)=C(N)/C(C#N)=C/c1ccc(O)cc1	–	–	–	–	92	–	117	–	91	–
Cc1cc2ncc(-c3ccccc3)nc2cc1C	110	130	83	94	73	102	107	105	88	101
c1ccc2c(-c3ccncc3)c[nH]c2c1	76	23	54	12	90	30	8	88	97	87
CCN(CC)CCCCN1c2ccccc2Oc2ccc(Cl)cc21	113	110	97	94	112	107	124	105	119	96
Cn1nc2c3c(cccc31)C(=O)c1ccccc1-2	86	95	100	6	44	95	77	87	64	76
CC(=O)O/N=C1\C(=C2\C(=O)Nc3cc(Br)ccc32)Nc2ccccc21	101	112	102	76	–	98	79	17	1	105
Oc1ccc(-c2nc(-c3ccc(F)cc3)c(-c3ccncc3)[nH]2)cc1	108	66	108	78	80	107	47	65	12	110
O=C1NC(=O)c2cc(Nc3ccc(F)cc3)c(Nc3ccc(F)cc3)cc21	98	97	92	73	39	90	84	83	41	74
